# From the supplement of paper PMC12282887
# ± gives the standard deviation of the averaged measurements.
# Legend:
# Assay in all cases: promoter activity interaction Z-score (Lux/OD deviation from empty-vector control); higher = stronger promoter induction by the compound
# [1] = tested on: E. coli BW25113 acrABp lux reporter
# How it was run: (§1)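 OD600 and luminescence of E. coli BW25113 reporter cultures (40 µl LB Lennox, 384-well plates, 37°C) were measured every 30 min for 12 h. Integration ran over 0–8 h for wild type or 1–9 h for deletion strains, and wells with growth below 10% of the median were dropped. The score is the Z-transformed residual of growth-normalised luminescence fitted against a control.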
# [2] = tested on: E. coli BW25113 marRABp lux reporter
# How it was run: as §1
# [3] = tested on: E. coli BW25113 micFp lux reporter
# How it was run: as §1
# [4] = tested on: E. coli BW25113 ompFp lux reporter
# How it was run: as §1
# [5] = tested on: E. coli BW25113 robp lux reporter
# How it was run: as §1
# [6] = tested on: E. coli BW25113 soxSp lux reporter
# How it was run: as §1
# [7] = tested on: E. coli BW25113 tolCp lux reporter
# How it was run: as §1
# [8] = 1.7 µg/ml, genetic background: wild type
# [9] = 1.7 µg/ml, genetic background: ΔmarA
# [10] = 1.7 µg/ml, genetic background: Δrob
# [11] = 1.7 µg/ml, genetic background: ΔsoxS
# [12] = 3.5 µg/ml, genetic background: wild type
# [13] = 3.5 µg/ml, genetic background: ΔmarA
# [14] = 3.5 µg/ml, genetic background: Δrob
# [15] = 3.5 µg/ml, genetic background: ΔsoxS
# [16] = 6.9 µg/ml, genetic background: wild type
# [17] = 6.9 µg/ml, genetic background: ΔmarA
# [18] = 6.9 µg/ml, genetic background: Δrob
# [19] = 6.9 µg/ml, genetic background: ΔsoxS
# [20] = 13.9 µg/ml, genetic background: wild type
# [21] = 13.9 µg/ml, genetic background: ΔmarA
# [22] = 13.9 µg/ml, genetic background: Δrob
# [23] = 13.9 µg/ml, genetic background: ΔsoxS
smiles,measurement,setting,value
NC(=O)c1cc[n+](CC2=C(C(=O)[O-])N3C(=O)[C@@H](NC(=O)[C@@H](c4ccccc4)S(=O)(=O)O)[C@H]3SC2)cc1 [Cefsulodin],promoter activity interaction Z-score,[1]; [8],0.269 ± 0.15
same,promoter activity interaction Z-score,[1]; [9],0.601 ± 0.24
same,promoter activity interaction Z-score,[1]; [10],-0.158 ± 0.15
same,promoter activity interaction Z-score,[1]; [11],-0.315 ± 0.077
same,promoter activity interaction Z-score,[1]; [12],0.0267 ± 0.076
same,promoter activity interaction Z-score,[1]; [13],0.343 ± 0.28
same,promoter activity interaction Z-score,[1]; [14],0.17 ± 0.29
same,promoter activity interaction Z-score,[1]; [15],-0.28 ± 0.31
same,promoter activity interaction Z-score,[1]; [16],0.306 ± 0.13
same,promoter activity interaction Z-score,[1]; [17],-0.189 ± 0.29
same,promoter activity interaction Z-score,[1]; [18],-0.455 ± 0.052
same,promoter activity interaction Z-score,[1]; [19],-0.399 ± 0.055
same,promoter activity interaction Z-score,[1]; [20],0.379 ± 0.28
same,promoter activity interaction Z-score,[1]; [21],-0.532 ± 0.81
same,promoter activity interaction Z-score,[1]; [22],0.198 ± 0.17
same,promoter activity interaction Z-score,[1]; [23],0.0814 ± 0.14
same,promoter activity interaction Z-score,[2]; [8],0.0888 ± 0.07
same,promoter activity interaction Z-score,[2]; [9],-0.156 ± 0.32
same,promoter activity interaction Z-score,[2]; [10],-0.151 ± 0.05
same,promoter activity interaction Z-score,[2]; [11],-0.273 ± 0.013
same,promoter activity interaction Z-score,[2]; [12],0.026 ± 0.046
same,promoter activity interaction Z-score,[2]; [13],-0.154 ± 0.15
same,promoter activity interaction Z-score,[2]; [14],-0.188 ± 0.075
same,promoter activity interaction Z-score,[2]; [15],-0.12 ± 0.063
same,promoter activity interaction Z-score,[2]; [16],-0.199 ± 0.15
same,promoter activity interaction Z-score,[2]; [17],-0.257 ± 0.49
same,promoter activity interaction Z-score,[2]; [18],-0.271 ± 0.049
same,promoter activity interaction Z-score,[2]; [19],-0.324 ± 0.025
same,promoter activity interaction Z-score,[2]; [20],1.24 ± 1.6
same,promoter activity interaction Z-score,[2]; [21],0.729 ± 0.25
same,promoter activity interaction Z-score,[2]; [22],0.241 ± 0.029
same,promoter activity interaction Z-score,[2]; [23],0.341 ± 0.012
same,promoter activity interaction Z-score,[3]; [8],0.14 ± 0.014
same,promoter activity interaction Z-score,[3]; [9],-0.0463 ± 0.21
same,promoter activity interaction Z-score,[3]; [10],0.0953 ± 0.35
same,promoter activity interaction Z-score,[3]; [11],-0.338 ± 0.047
same,promoter activity interaction Z-score,[3]; [12],0.0738 ± 0.052
same,promoter activity interaction Z-score,[3]; [13],-0.0526 ± 0.14
same,promoter activity interaction Z-score,[3]; [14],-0.0549 ± 0.0043
same,promoter activity interaction Z-score,[3]; [15],-0.224 ± 0.027
same,promoter activity interaction Z-score,[3]; [16],0.373 ± 0.2
same,promoter activity interaction Z-score,[3]; [17],-0.161 ± 0.17
same,promoter activity interaction Z-score,[3]; [18],0.046 ± 0.26
same,promoter activity interaction Z-score,[3]; [19],-0.32 ± 0.14
same,promoter activity interaction Z-score,[3]; [20],0.27 ± 0.18
same,promoter activity interaction Z-score,[3]; [21],-0.237 ± 0.007
same,promoter activity interaction Z-score,[3]; [22],-0.0142 ± 0.099
same,promoter activity interaction Z-score,[3]; [23],-0.324 ± 0.022
same,promoter activity interaction Z-score,[4]; [8],0.0922 ± 0.034
same,promoter activity interaction Z-score,[4]; [9],-0.437 ± 0.1
same,promoter activity interaction Z-score,[4]; [10],0.00718 ± 0.63
same,promoter activity interaction Z-score,[4]; [11],-0.453 ± 0.23
same,promoter activity interaction Z-score,[4]; [12],0.101 ± 0.094
same,promoter activity interaction Z-score,[4]; [13],0.0789 ± 0.37
same,promoter activity interaction Z-score,[4]; [14],-0.19 ± 0.099
same,promoter activity interaction Z-score,[4]; [15],-0.294 ± 0.097
same,promoter activity interaction Z-score,[4]; [16],0.254 ± 0.0045
same,promoter activity interaction Z-score,[4]; [17],-0.42 ± 0.15
same,promoter activity interaction Z-score,[4]; [18],-0.561 ± 0.17
same,promoter activity interaction Z-score,[4]; [19],-0.258 ± 0.67
same,promoter activity interaction Z-score,[4]; [20],2.4 ± 0.66
same,promoter activity interaction Z-score,[4]; [21],1.43 ± 0.62
same,promoter activity interaction Z-score,[4]; [22],1.29 ± 0.045
same,promoter activity interaction Z-score,[4]; [23],0.329 ± 1.2
same,promoter activity interaction Z-score,[5]; [8],0.353 ± 0.3
same,promoter activity interaction Z-score,[5]; [9],-0.684 ± 0.45
same,promoter activity interaction Z-score,[5]; [10],-0.402 ± 0.66
same,promoter activity interaction Z-score,[5]; [11],-0.564 ± 0.41
same,promoter activity interaction Z-score,[5]; [12],0.22 ± 0.28
same,promoter activity interaction Z-score,[5]; [13],-0.459 ± 0.031
same,promoter activity interaction Z-score,[5]; [14],-0.153 ± 0.28
same,promoter activity interaction Z-score,[5]; [15],-0.0266 ± 0.11
same,promoter activity interaction Z-score,[5]; [16],0.775 ± 0.033
same,promoter activity interaction Z-score,[5]; [17],-1.06 ± 0.66
same,promoter activity interaction Z-score,[5]; [18],-0.421 ± 0.63
same,promoter activity interaction Z-score,[5]; [19],-0.255 ± 0.017
same,promoter activity interaction Z-score,[5]; [20],-0.0503 ± 0.35
same,promoter activity interaction Z-score,[5]; [21],-0.32 ± 0.51
same,promoter activity interaction Z-score,[5]; [22],-0.936 ± 0.25
same,promoter activity interaction Z-score,[5]; [23],-1.59 ± 0.21
same,promoter activity interaction Z-score,[6]; [8],0.243 ± 0.14
same,promoter activity interaction Z-score,[6]; [9],0.0161 ± 0.021
same,promoter activity interaction Z-score,[6]; [10],0.337 ± 0.44
same,promoter activity interaction Z-score,[6]; [11],-0.145 ± 0.16
same,promoter activity interaction Z-score,[6]; [12],0.223 ± 0.013
same,promoter activity interaction Z-score,[6]; [13],0.0152 ± 0.069
same,promoter activity interaction Z-score,[6]; [14],0.186 ± 0.38
same,promoter activity interaction Z-score,[6]; [15],0.0422 ± 0.085
same,promoter activity interaction Z-score,[6]; [16],0.195 ± 0.0077
same,promoter activity interaction Z-score,[6]; [17],-0.0335 ± 0.17
same,promoter activity interaction Z-score,[6]; [18],0.0477 ± 0.44
same,promoter activity interaction Z-score,[6]; [19],-0.0923 ± 0.35
same,promoter activity interaction Z-score,[6]; [20],0.167 ± 0.16
same,promoter activity interaction Z-score,[6]; [21],-0.302 ± 0.11
same,promoter activity interaction Z-score,[6]; [22],-0.117 ± 0.011
same,promoter activity interaction Z-score,[6]; [23],-0.0117 ± 0.15
same,promoter activity interaction Z-score,[7]; [8],0.715 ± 0.94
same,promoter activity interaction Z-score,[7]; [9],-0.256 ± 0.052
same,promoter activity interaction Z-score,[7]; [10],0.191 ± 0.14
same,promoter activity interaction Z-score,[7]; [11],-1.1 ± 0.63
same,promoter activity interaction Z-score,[7]; [12],-0.195 ± 0.71
same,promoter activity interaction Z-score,[7]; [13],-0.0142 ± 0.11
same,promoter activity interaction Z-score,[7]; [14],0.0051 ± 0.65
same,promoter activity interaction Z-score,[7]; [15],-0.229 ± 0.0049
same,promoter activity interaction Z-score,[7]; [16],0.976 ± 0.34
same,promoter activity interaction Z-score,[7]; [17],-0.562 ± 0.45
same,promoter activity interaction Z-score,[7]; [18],-0.0786 ± 0.68
same,promoter activity interaction Z-score,[7]; [19],-0.444 ± 0.1
same,promoter activity interaction Z-score,[7]; [20],-0.259 ± 0.34
same,promoter activity interaction Z-score,[7]; [21],-0.283 ± 0.28
same,promoter activity interaction Z-score,[7]; [22],-0.0472 ± 0.28
same,promoter activity interaction Z-score,[7]; [23],-0.088 ± 0.34
